The record followed here is PubChem BioAssay (NCI).

Holding throughout (assay): NCI-60 one-dose screen, 48 h (100 = growth as untreated, 0 = no growth, -100 = all killed)
For one test, the system named is SK-MEL-2 melanoma. The following applies: 10 µM unless noted.
The next test concerns EKVX NSCLC. Conditions: 10 µM unless noted.
In the next test the test system is SN12C renal. Conditions: 10 µM unless noted.
The next test relates to UO-31 renal. Conditions: 10 µM unless noted.
A further test has as its system TK-10 renal. The following applies: 10 µM unless noted.
The test system of a further test is ACHN renal. Conditions: 10 µM unless noted.
The next test deals with CAKI-1 renal. The following applies: 10 µM unless noted.
In another test the test system is A498 renal. The following applies: 10 µM unless noted.
In the next test the test system is CCRF-CEM leukemia. Conditions: 10 µM unless noted.
For the next test, the system named is MOLT-4 leukemia. Conditions: 10 µM unless noted.
A further test has as its system SR leukemia. The following applies: 10 µM unless noted.
The subject of the next test is RPMI-8226 leukemia. Conditions: 10 µM unless noted.
The next test deals with OVCAR-8 ovarian. Conditions: 10 µM unless noted.
The test system of another test is OVCAR-5 ovarian. Conditions: 10 µM unless noted.
A further test deals with OVCAR-4 ovarian. Conditions: 10 µM.
The subject of the next test is SK-OV-3 ovarian. The following applies: 10 µM unless noted.
The test system of a further test is IGROV1 ovarian. Conditions: 10 µM unless noted.
For the next test, the system named is OVCAR-3 ovarian. Conditions: 10 µM unless noted.
Another test concerns NCI/ADR-RES ovarian. Conditions: 10 µM unless noted.
For a further test, the system named is HS 578T breast. The following applies: 10 µM unless noted.

Structures are written as SMILES. The panel holds about 83,000 compounds, 20% with a hit somewhere; the sample as a whole holds those more often.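 Testing used 96-well plates and a 48-hour single-concentration exposure. Example: -40 means 40% of the starting cells died.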 Unmarked numbers belong to inactive results. Calls of active or inactive are those of the source. The calls were made as follows: active = growth percent below 10; inactive = the rest.

In the case of `O=C1Cc2c(sc3c(F)cccc23)C(c2ccccc2[N+](=O)[O-])N1` (stereo unspecified), the growth was 126% in the test on SK-MEL-2 melanoma; 85.2% in the test on EKVX NSCLC; 99.1% in the test on SN12C renal; 69.6% in the test on UO-31 renal; 142% in the test on TK-10 renal; 101% with ACHN renal. Further, the growth in the test on CAKI-1 renal is 75.1%; in the test with A498 renal, 115%; in the test on CCRF-CEM leukemia it was 110%; with MOLT-4 leukemia, 106%; in the test with SR leukemia, 99.4%; with RPMI-8226 leukemia it was 95.4%. The growth is 107% in the test on OVCAR-8 ovarian; 108% with OVCAR-5 ovarian; 93% in the test on OVCAR-4 ovarian; 93.1% with SK-OV-3 ovarian; 63.5% with IGROV1 ovarian; 97.9% in the test on OVCAR-3 ovarian. For the same molecule, in the test with NCI/ADR-RES ovarian, the growth was 106%.

Consider `COc1cc(OC)c(/C=C/C(=O)c2c(N)cc(OC)cc2OC)c(OC)c1`, for which the growth is 12.4% in the test on SK-MEL-2 melanoma; 49.3% in the test on EKVX NSCLC; 37% in the test with SN12C renal; 43.7% with UO-31 renal; 44.3% with TK-10 renal; 36.6% in the test with ACHN renal. Further, the growth in the test on CAKI-1 renal is 12.3%; with A498 renal it was -11.4% (active); in the test with CCRF-CEM leukemia, 12.3%; in the test on MOLT-4 leukemia it was 35.8%; with SR leukemia, 29.2%; in the test on RPMI-8226 leukemia it was 13.5%. The growth was 19.9% with OVCAR-8 ovarian; 29.7% with OVCAR-5 ovarian; 80.1% in the test on OVCAR-4 ovarian; 5.56% (active) with SK-OV-3 ovarian; 32.5% in the test with IGROV1 ovarian; -45.5% (active) with OVCAR-3 ovarian. Further, the growth with NCI/ADR-RES ovarian was -16.2% (active).

As to `c1ccc2c(c1)CN(CCCN1CCOCC1)C2`, the growth in the test with SK-MEL-2 melanoma was 105%; in the test with EKVX NSCLC, 100%; with SN12C renal, 96.6%; in the test with UO-31 renal, 93.1%; in the test on TK-10 renal, 95.4%; in the test with ACHN renal, 100%. The growth was 87.2% in the test with CAKI-1 renal; 101% in the test with A498 renal; 102% in the test on CCRF-CEM leukemia; 103% in the test with MOLT-4 leukemia; 97.8% with SR leukemia; 95.5% with RPMI-8226 leukemia. The growth with OVCAR-8 ovarian is 102%; in the test with OVCAR-5 ovarian, 99.1%; in the test on OVCAR-4 ovarian, 102%; in the test on SK-OV-3 ovarian, 102%; in the test with IGROV1 ovarian it was 101%; in the test with HS 578T breast, 109%.

With `CCC(C)[C@H](NC(=O)NC(=O)NC(=O)CI)C(=O)OC` (stereo partly specified), the growth was 86.1% with SK-MEL-2 melanoma; 102% with EKVX NSCLC; 89.3% in the test on SN12C renal; -21.3% (active) in the test on UO-31 renal; 91.8% with TK-10 renal; 57.3% in the test on ACHN renal. Moreover, the growth in the test with CAKI-1 renal was -59.6% (active); with A498 renal, 89.1%; with CCRF-CEM leukemia, -46.2% (active); in the test on MOLT-4 leukemia, -16.7% (active); with SR leukemia, -40.7% (active); in the test on RPMI-8226 leukemia it was 61.9%. Besides, the growth is 88.1% in the test on OVCAR-8 ovarian; 94.3% with OVCAR-5 ovarian; 63.6% with OVCAR-4 ovarian; 88.4% in the test with SK-OV-3 ovarian; 80.7% with IGROV1 ovarian; 84.9% with HS 578T breast. In addition, in the test on NCI/ADR-RES ovarian, the growth is 98.4%.

`Nc1nc(SCc2cccc([N+](=O)[O-])c2)c2[nH]cnc2n1`: the growth in the test on SK-MEL-2 melanoma was 96%; in the test on EKVX NSCLC, 90.9%; in the test on SN12C renal it was 94.9%; in the test with UO-31 renal, 64.7%; in the test with TK-10 renal, 90.4%; in the test with ACHN renal, 99.6%. In addition, the growth is 84% in the test on CAKI-1 renal; 82.1% in the test with A498 renal; 95% with CCRF-CEM leukemia; 91.4% in the test with MOLT-4 leukemia; 95.6% with SR leukemia; 91.8% in the test on RPMI-8226 leukemia. Further, the growth was 96.5% in the test with OVCAR-8 ovarian; 101% in the test with OVCAR-5 ovarian; 99.3% with OVCAR-4 ovarian; 109% in the test on SK-OV-3 ovarian; 89.2% in the test with IGROV1 ovarian; 99.9% with HS 578T breast. Besides, the growth in the test with NCI/ADR-RES ovarian was 97.6%.

As for `N#C/C(=C(/O)CCCO)c1nc2ccccc2c(=O)[nH]1`, the growth with SK-MEL-2 melanoma is 87.7%; in the test with EKVX NSCLC, 108%; in the test on SN12C renal, 100%; with UO-31 renal, 106%; in the test on TK-10 renal, 110%; with ACHN renal it was 106%. The growth with CAKI-1 renal was 149%; with A498 renal, 124%; in the test on CCRF-CEM leukemia, 97.8%; in the test on MOLT-4 leukemia, 105%; in the test on SR leukemia, 90.9%; in the test on RPMI-8226 leukemia it was 91.1%. In addition, the growth is 107% in the test with OVCAR-8 ovarian; 92.5% in the test with OVCAR-5 ovarian; 104% with OVCAR-4 ovarian; 105% in the test on SK-OV-3 ovarian; 109% with IGROV1 ovarian; 102% in the test with HS 578T breast. Also, the growth with NCI/ADR-RES ovarian is 95%.

On to `Nc1cc(N)c(N=Nc2ccc(S(=O)(=O)O)cc2)cc1N=Nc1ccc(-c2ccc(N=Nc3ccc(O)c(C(=O)O)c3)cc2)cc1`, for which the growth is 103% in the test with SK-MEL-2 melanoma; 97.1% in the test with EKVX NSCLC; 102% in the test on SN12C renal; 79.8% in the test with UO-31 renal; 142% in the test on TK-10 renal; 99.8% with ACHN renal. The growth in the test with CAKI-1 renal is 90%; in the test on A498 renal, 108%; with CCRF-CEM leukemia, 98%; with MOLT-4 leukemia, 102%; in the test with SR leukemia, 110%; in the test with RPMI-8226 leukemia, 99.2%. Further, the growth in the test on OVCAR-8 ovarian was 100%; with OVCAR-5 ovarian, 108%; in the test on OVCAR-4 ovarian it was 103%; with SK-OV-3 ovarian it was 100%; in the test on IGROV1 ovarian it was 104%; in the test on HS 578T breast, 105%. Also, in the test with NCI/ADR-RES ovarian, the growth is 98.9%.

As to `Cc1ccccc1OC(=O)c1cccc(Cl)c1`, the growth in the test on SK-MEL-2 melanoma was 103%; in the test on EKVX NSCLC, 99.2%; in the test with SN12C renal, 110%; in the test with UO-31 renal, 80.2%; in the test with TK-10 renal, 108%; in the test on ACHN renal, 107%. In addition, the growth in the test on CAKI-1 renal was 109%; in the test on A498 renal it was 90.5%; in the test on CCRF-CEM leukemia, 98%; in the test with MOLT-4 leukemia, -16.3% (active); in the test on SR leukemia it was 97.3%; in the test on RPMI-8226 leukemia, 98.8%. The growth was 112% with OVCAR-8 ovarian; 104% in the test with OVCAR-5 ovarian; 112% in the test with OVCAR-4 ovarian; 137% with SK-OV-3 ovarian; 104% with IGROV1 ovarian; 109% in the test on OVCAR-3 ovarian. Besides, the growth in the test with NCI/ADR-RES ovarian is 108%.
